We go through 21 compounds from PMC5540273 (PLoS ONE, 2017).

One test relates to T1, JNK1.
T1 construct: gene MAPK8
Particulars: concentration: 1 μM, replicates: in singlicate, n = 1.

Another test has as its system T2, JNK2.
T2 construct: gene MAPK9
The conditions noted are these: concentration: 1 μM, replicates: in singlicate, n = 1.

The next test relates to T3, JNK3.
T3 construct: gene MAPK10
The conditions noted are these: concentration: 1 μM, replicates: in singlicate, n = 1.

The subject of another test is KIT-autoinhibited. Particulars: concentration: 1 μM, replicates: in singlicate, n = 1.
For a further test, the system named is KIT. Particulars: concentration: 1 μM, replicates: in singlicate, n = 1.
The test system of the next test is LATS1. Particulars: concentration: 1 μM, replicates: in singlicate, n = 1.
A further test concerns LATS2. The conditions noted are these: concentration: 1 μM, replicates: in singlicate, n = 1.
The next test relates to LCK. Particulars: concentration: 1 μM, replicates: in singlicate, n = 1.
A further test concerns LIMK1. Particulars: concentration: 1 μM, replicates: in singlicate; n = 1.
In the next test the test system is LIMK2. Particulars: concentration: 1 μM, replicates: in singlicate, n = 1.

Molecules are shown by their SMILES. Several values for one entry are separate records, joined by “and”; a condition that tells them apart may be missing. Identical values can stand only once. Like-named read-outs stand apart in the source and are kept apart here.
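Note: KINOMEscan kinase panel screen.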

`COc1ccc(-c2nc3n(c2-c2ccncc2)CCC3)cc1` [SKF-104493]: the “%Inh” value was 46% and 22% in the test on JNK1 (1 µM); 37% and 50% with JNK2 (1 µM); 47% and 65% in the test with JNK3 (1 µM); 0% and 19% in the test with KIT-autoinhibited (1 µM); 0% and 25% in the test on KIT (1 µM); 0% and 19% with LATS1 (1 µM). The “%Inh” value in the test on LATS2 (1 µM) was 16% and 12%; in the test on LCK (1 µM) it was 26% and 23%; in the test with LIMK1, 0%; in the test with LIMK2 (1 µM), 0% and 3%.

Regarding `Fc1cccc(COc2ccc(Nc3ncnc4sc(-c5ccc[nH]5)cc34)cc2Cl)c1` [GW707818], the “%Inh” value is 1% in the test on JNK1; 15% in the test with JNK2; 0% with JNK3; 0% with KIT-autoinhibited; 16% with KIT; 9% with LATS1. Also, the “%Inh” value in the test with LATS2 was determined as 0%; with LCK it was 8%; with LIMK1, 9%; in the test with LIMK2, 17%.

For the compound `Nc1nc(-c2ccc3c(N)n[nH]c3c2)cc(N2CCCCC2)n1` [GSK2228768], the “%Inh” value came to 5% in the test on JNK1; 11% with JNK2; 0% in the test with JNK3; 0% in the test on KIT-autoinhibited; 5% in the test on KIT; 0% with LATS1. Further, the “%Inh” value with LATS2 was 0%; in the test on LCK, 3%; with LIMK1 it was 0%; with LIMK2, 0%.

As to `Cc1cccc(-c2nc(Nc3ccc4[nH]nnc4c3)c3ccccc3n2)n1` [GW867587], the “%Inh” value in the test with JNK1, with JNK2, with JNK3, in the test with KIT-autoinhibited, in the test with KIT and in the test on LATS1 was 0% throughout. In addition, the “%Inh” value in the test with LATS2 amounted to 0%; in the test on LCK, 7%; with LIMK1, 0%; in the test with LIMK2, 0%.

With `COc1ccc(-c2oc3ncnc(N)c3c2-c2ccc(OC)cc2)cc1` [SB-589132], the “%Inh” value is listed as 30% in the test with JNK1; 10% with JNK2; 0% in the test on JNK3; 29% in the test on KIT-autoinhibited; 49% in the test on KIT; 100% with LATS1. In addition, the “%Inh” value in the test on LATS2 is recorded as 0%; in the test with LCK it was 54%; in the test with LIMK1 it was 24%; with LIMK2, 8%.

`O=C(Nc1n[nH]c2nc(-c3ccco3)c(Br)cc12)c1ccc(CN2CCCC2)cc1.O=C(O)[C@H](O)[C@@H](O)C(=O)O` [SB-742352]: the “%Inh” value is reported as 0% in the test with JNK1; 0% with JNK2; 0% with JNK3; 0% in the test on KIT-autoinhibited; 99.2% in the test on KIT; 0% in the test with LATS1. In addition, the “%Inh” value came to 0% in the test with LATS2, 47% with LCK, 26% with LIMK1 and 0% with LIMK2.

`C[C@@H]1CCN(C(=O)CO)C[C@@H]1N(C)c1ncnc2[nH]ccc12`: the “%Inh” value in the test with JNK1 is listed as 19%; in the test on JNK2 it was 0%; with JNK3 it was 0%; in the test with KIT-autoinhibited, 0%; in the test on KIT, 12%; in the test on LATS1 it was 0%. Moreover, the “%Inh” value with LATS2 was 16%; in the test on LCK, 20%; with LIMK1, 0%; in the test on LIMK2, 8%.

Turning to `Oc1ccc2ncnc(Nc3ccc(OCc4ccccc4)cc3)c2c1` [GI262866], the “%Inh” value stood at 0% with JNK1; 0% with JNK2; 0% in the test with JNK3; 0% with KIT-autoinhibited; 48% in the test with KIT; 0% with LATS1. The “%Inh” value in the test on LATS2 turned out to be 0%; in the test with LCK, 2%; in the test with LIMK1 it was 0%; in the test on LIMK2, 4%.

As to `Clc1cc(Nc2ncnc3cc[nH]c23)ccc1OCc1ccccn1`, the “%Inh” value in the test on JNK1 came to 31%; in the test with JNK2 it was 40%; with JNK3, 53%; in the test with KIT-autoinhibited, 11%; in the test on KIT it was 38%; in the test with LATS1, 14%. Besides, the “%Inh” value is listed as 29% in the test on LATS2, 7% in the test on LCK, 0% in the test on LIMK1 and 0% in the test on LIMK2.

Consider `c1ccc(-c2ccc3c(-c4ccnc(Nc5ccc6c(c5)OCCO6)n4)cnn3n2)cc1` [GW818941], for which the “%Inh” value came to 28% with JNK1; 4% in the test with JNK2; 8% in the test on JNK3; 0% in the test with KIT-autoinhibited; 10% with KIT; 11% with LATS1. The “%Inh” value is on record as 0% with LATS2, 22% with LCK, 27% with LIMK1 and 0% with LIMK2.

Turning to `COc1cc2c(Nc3cccc(NC(=O)c4ccccc4)c3)ncnc2cc1OCCCN1CCOCC1` [GSK223810], the “%Inh” value was found to be 34% in the test on JNK1; 58% with JNK2; 31% with JNK3; 0% in the test on KIT-autoinhibited; 93.4% in the test with KIT; 0% in the test on LATS1. The “%Inh” value is 0% with LATS2, 84% with LCK, 13% with LIMK1 and 7% with LIMK2.

As for `O=C(NCCCN1CCCC1=O)c1cnc(NCc2cc(Cl)ccc2Cl)nc1NC1CCNCC1`, the “%Inh” value in the test with JNK1, in the test on JNK2, in the test on JNK3, with KIT-autoinhibited, in the test with KIT and in the test with LATS1 was 0% throughout. Further, the “%Inh” value is reported as 29% in the test on LATS2, 15% in the test with LCK, 0% with LIMK1 and 0% in the test with LIMK2.

Turning to `Clc1cccc(-c2nc(Nc3ccncc3)c3ccccc3n2)c1` [GW873004], the “%Inh” value with JNK1 is 0%; in the test on JNK2, 0%; in the test on JNK3, 0%; in the test on KIT-autoinhibited, 1%; with KIT, 10%; with LATS1, 14%. Moreover, the “%Inh” value amounted to 0% in the test with LATS2, 31% with LCK, 54% in the test with LIMK1 and 12% with LIMK2.

For the compound `N#Cc1ccc(Oc2ccc(Nc3ncnc4cc[nH]c34)cc2Cl)cc1`, the “%Inh” value stood at 58% with JNK1; 9% with JNK2; 20% in the test on JNK3; 3% in the test on KIT-autoinhibited; 31% in the test on KIT; 22% in the test with LATS1. Further, the “%Inh” value in the test with LATS2 stood at 23%; with LCK, 0%; in the test on LIMK1, 13%; in the test with LIMK2, 0%.

For `Cl.Cl.c1ccc(-c2cc3ccncc3cc2OC2CCNCC2)cc1` [GSK1122999], the “%Inh” value was found to be 14% in the test on JNK1; 15% in the test with JNK2; 0% in the test on JNK3; 0% in the test with KIT-autoinhibited; 18% in the test on KIT; 33% with LATS1. The “%Inh” value in the test on LATS2 worked out at 50%; in the test with LCK, 38%; in the test on LIMK1, 18%; with LIMK2, 34%.

For `CCC(CC)(CC)n1cnc2c(N)ncnc21` [SKF-97620], the “%Inh” value is listed as 29% in the test on JNK1; 24% with JNK2; 4% in the test on JNK3; 0% in the test with KIT-autoinhibited; 0% with KIT; 24% in the test on LATS1. Moreover, the “%Inh” value with LATS2 is on record as 0%; in the test with LCK it was 14%; with LIMK1, 10%; with LIMK2 it was 0%.

Take `CS(=O)(=O)CCNCc1nc(-c2ccc3ncnc(Nc4ccc(OCc5cccc(F)c5)c(Cl)c4)c3c2)cs1.Cl` [GW583340]: the “%Inh” value in the test on JNK1 turned out to be 0%; with JNK2, 0%; in the test on JNK3, 0%; in the test with KIT-autoinhibited it was 0%; with KIT, 7%; in the test with LATS1, 0%. For the same compound, the “%Inh” value amounted to 9% in the test with LATS2, 5% in the test on LCK, 0% in the test on LIMK1 and 3% in the test with LIMK2.

In the case of `CCn1c(-c2ccncc2)nc2cnccc21` [SB-735216], the “%Inh” value with JNK1 is 23%; with JNK2, 11%; with JNK3, 17%; in the test with KIT-autoinhibited, 10%; in the test with KIT it was 0%; in the test with LATS1 it was 17%. Further, the “%Inh” value came to 9% in the test on LATS2, 0% in the test with LCK, 12% with LIMK1 and 0% in the test with LIMK2.

`Nc1nc(-c2ccccn2)c(-c2ccnc3ccccc23)s1` [GW548057]: the “%Inh” value with JNK1 is reported as 0%; in the test with JNK2, 19%; in the test on JNK3 it was 1%; in the test with KIT-autoinhibited, 3%; in the test with KIT it was 11%; in the test with LATS1 it was 0%. Moreover, the “%Inh” value with LATS2 stood at 23%; in the test on LCK, 10%; with LIMK1, 0%; with LIMK2 it was 9%.

As to `CCc1nc(-c2cccc(N(C)S(=O)(=O)c3ccccc3)c2)c(-c2ccnc(Nc3ccc(N4CCN(C(C)=O)CC4)nc3)n2)s1` [GSK1645895], the “%Inh” value with JNK1 was determined as 23%; with JNK2, 30%; with JNK3, 22%; in the test on KIT-autoinhibited, 8%; in the test on KIT, 19%; in the test with LATS1, 0%. Further, the “%Inh” value with LATS2 turned out to be 20%; in the test with LCK it was 44%; in the test with LIMK1 it was 31%; in the test with LIMK2, 0%.

As to `Fc1ccc(-c2ncn(CCCNCc3ccccc3)c2-c2ccncc2)cc1`, the “%Inh” value with JNK1 amounted to 34%; with JNK2, 48%; with JNK3, 57%; in the test with KIT-autoinhibited, 4%; with KIT, 19%; in the test on LATS1 it was 30%. Further, the “%Inh” value with LATS2 was 34%; in the test on LCK, 40%; in the test on LIMK1 it was 10%; with LIMK2, 7%.
